The campaign covered roughly 290,000 compounds. About 3,000 (1%) were called active. No stated cut-off is given here; in the data, active means inhibition mostly above about 36% (no sharp cut-off); inactive means mostly below about 34%. The sample as a whole holds a higher share of actives than the screen did.
The compounds below were run against T1, Nucleotide-binding oligomerization domain-containing protein 1, Homo sapiens (UniProt Q9Y239) (assay: inhibition of NOD1-driven NF-kB reporter – cell-based, luminescence, uHTS, primary screen (AID 1578)).
T1 sequence (whole entry): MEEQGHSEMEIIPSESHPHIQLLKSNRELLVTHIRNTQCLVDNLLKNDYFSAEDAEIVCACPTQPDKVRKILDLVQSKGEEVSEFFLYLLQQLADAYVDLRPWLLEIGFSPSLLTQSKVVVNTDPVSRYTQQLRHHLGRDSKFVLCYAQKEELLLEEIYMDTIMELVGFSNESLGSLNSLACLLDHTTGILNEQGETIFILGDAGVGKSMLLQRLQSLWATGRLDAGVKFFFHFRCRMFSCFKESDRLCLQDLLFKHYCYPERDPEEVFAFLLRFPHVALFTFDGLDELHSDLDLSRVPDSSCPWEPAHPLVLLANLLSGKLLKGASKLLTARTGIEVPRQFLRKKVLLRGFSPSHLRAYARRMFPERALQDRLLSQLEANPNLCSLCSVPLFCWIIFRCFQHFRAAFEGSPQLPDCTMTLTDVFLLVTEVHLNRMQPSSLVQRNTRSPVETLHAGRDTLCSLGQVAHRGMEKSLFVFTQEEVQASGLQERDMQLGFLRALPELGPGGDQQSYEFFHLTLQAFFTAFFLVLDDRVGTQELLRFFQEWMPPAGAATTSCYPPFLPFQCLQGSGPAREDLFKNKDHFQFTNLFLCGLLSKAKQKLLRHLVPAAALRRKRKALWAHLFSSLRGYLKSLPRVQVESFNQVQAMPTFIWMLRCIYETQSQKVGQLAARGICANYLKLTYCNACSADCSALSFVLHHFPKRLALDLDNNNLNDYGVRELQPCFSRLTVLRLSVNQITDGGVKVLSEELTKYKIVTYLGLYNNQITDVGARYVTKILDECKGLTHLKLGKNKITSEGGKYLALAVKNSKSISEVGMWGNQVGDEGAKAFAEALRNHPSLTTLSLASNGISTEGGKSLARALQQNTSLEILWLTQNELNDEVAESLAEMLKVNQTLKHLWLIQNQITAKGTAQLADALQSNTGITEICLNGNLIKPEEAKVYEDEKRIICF

| SMILES | outcome |
| --- | --- |
| CCC(=O)Nc1ccc(C(=O)Cn2ncc(Cl)c(Cl)c2=O)cc1 | active |
| COc1ccc(-c2csc(NC(=O)c3ccccc3NS(=O)(=O)c3ccc(C)cc3)n2)cc1 | active |
| O=C(Nc1ccc(S(=O)(=O)N2CCCCC2)cc1)c1ccc(CN2CCOCC2)cc1 | active |
| O=C(NC1CCCCC1)N1CCN(c2nc(-c3ccccc3)cs2)CC1 | active |
| CC1=C(C(=O)NC2CCCc3c2cnn3-c2ccc(F)cc2F)OCCO1 (stereo not drawn) | active |
| Cc1ccc(-c2csc(NC3OC(=O)c4ccccc43)n2)cc1 (stereo not drawn) | active |
| O=C(CCl)c1cc2c3c(c1)CC(=O)N3CCC2 | active |
| Cc1ccc(C(C)C)c(OCc2ccc(C(=O)N/N=C/c3ccc(C(=O)O)cc3)cc2)c1 | active |
| Nc1ncnc(NCc2ccc(F)cc2)c1[N+](=O)[O-] | active |
| CCN(CC)S(=O)(=O)c1ccc2[nH]cc(C(=O)NCCC3=CCCCC3)c(=O)c2c1 | active |
| CCOc1cc(/C=C(/C#N)c2ccc(Cl)cc2)cc(Cl)c1OCC(=O)O | active |
| CC(=O)Cn1ncc(Br)c(Br)c1=O | active |
| COc1ccc(CNC(=O)c2cc3c(C)nc4ccccc4c3o2)c(OC)c1 | active |
| c1ccc(CCc2nn3c(-c4ccncc4)nnc3s2)cc1 | active |
| COc1ccccc1C(=O)Nc1nc2ccccc2[nH]1 | active |
| Cc1nc2ccc(NS(=O)(=O)c3ccc(F)c(C)c3)cc2[nH]1 | active |
| O=C(OCn1ncc(Cl)c(Cl)c1=O)c1cccc(C(F)(F)F)c1 | active |
| N#Cc1cccc(NC(=O)COC(=O)c2ccccc2C(=O)c2ccc(Cl)c([N+](=O)[O-])c2)c1 | active |
| CCOC(=O)c1csc(Nc2nc3ccc(F)cc3s2)n1 | active |
| O=C(Nc1ccc([N+](=O)[O-])cc1)Nc1nc(-c2ccc(Cl)s2)cs1 | active |
| Cc1ccc2cccc(NS(=O)(=O)c3ccccc3)c2n1 | active |
| CCOc1cc(S(=O)(=O)NCc2ccncc2)ccc1Cl | active |
| CCN(CC)S(=O)(=O)c1ccc(C(=O)Nc2ccc(Cc3ccncc3)cc2)cc1 | active |

| SMILES | outcome |
| --- | --- |
| O=C(Nc1ccc(C(F)(F)F)cc1)C1CCN(S(=O)(=O)c2ccc(N3CCCC3=O)cc2)CC1 | active |
| Cc1c([N+](=O)[O-])c2ccc(O)cc2n1-c1ccccc1 | active |
| O=C(O)CCSc1nnc(-c2ccc3c(c2)OCO3)o1 | active |
| C=CCn1c(Oc2ccccc2F)nc2c1c(=O)n(C)c(=O)n2C | active |
| O=[N+]([O-])c1cc(S(=O)(=O)Nc2cccc(C(F)(F)F)c2)ccc1-n1nnc2ccccc21 | active |
| Cc1ccc(-c2nn(CCC(=O)O)cc2/C=C\C(=O)c2ccc(Br)cc2)cc1 | active |
| O=C(Nc1ccc(S(=O)(=O)N2CCOCC2)cc1)c1ccc(CN2CCc3ccccc3C2)cc1 | active |
| O=C(CN1C(=O)c2ccccc2S1(=O)=O)c1ccc2c(c1)OCCO2 | active |
| COc1ccc(C(=O)N/N=C(\C)c2ccccn2)cc1OC | active |
| N=C1SCC(=O)N1c1ncc(Cc2cccc(Cl)c2)s1 | active |
| Cc1nc2sc(C(N)=O)c(N)c2c2c1CCCC2 | active |
| CC(=O)c1cccc(Nc2ncnc3ccc(Br)cc23)c1 | active |
| CCN1/C(=C/C=C/C=C/C=C/c2sc3ccccc3[n+]2CC)Sc2ccccc21.[I-] | active |
| c1csc(C2=Nn3c(nnc3-c3ccncc3)SC2)c1 | active |
| Br.CCCCCCCn1c2c(c(=N)c3c1CCC3)CCCC2 | active |
| Cc1sc2nc(CSc3ccccc3)nc(N3CCC(C(N)=O)CC3)c2c1C | active |
| O=C(Cc1ccc(Cl)cc1)c1c[nH]c(C(=O)NCc2cccnc2)c1 | active |
| CN(c1ccccc1)S(=O)(=O)c1ccc(NC(=O)c2nc(S(C)(=O)=O)ncc2Cl)cc1 | active |
| CC(=O)Oc1c(C)cc(Cl)cc1C(=O)Nc1ccc([N+](=O)[O-])cc1Cl | active |
| COc1ccc(/C=C2\Sc3ccc(C(=O)N4CCN(Cc5ccccc5)CC4)cc3N(C)C2=O)cc1OC | active |
| CCC1Sc2ccc(S(=O)(=O)Nc3ccc(OC)c(OC)c3)cc2NC1=O (stereo not drawn) | active |
| CN(C)c1ccc(C(=O)Nc2nnc(-c3ccc(Cl)cc3)o2)cc1 | active |
| O=C(Nc1cccc(S(=O)(=O)N2CCCCC2)c1)c1ccccc1NS(=O)(=O)c1ccc(F)cc1 | active |

| SMILES | outcome |
| --- | --- |
| CC(=O)n1cc(N(C(=O)CCl)c2ccccc2)c2ccccc21 | active |
| COc1cccc(-c2coc3c(C)c4oc(=O)c(CCC(=O)O)c(C)c4cc23)c1 | active |
| CCc1c(C)sc2nc(C(C)C)nc(SCC(=O)N3CCc4ccccc4C3)c12 | active |
| CCCc1ccc(-c2c(C)sc(NC(=O)c3ccnn3C)c2C#N)cc1 | active |
| CN1C(=O)/C(=C/c2ccccc2Cl)Sc2ccc(C(=O)N3CCCC3)cc21 | active |
| O=C(/C(=C/c1ccc(Cl)cc1)c1nc2ccccc2[nH]1)c1ccccc1 | active |
| O=C(CCCc1nc(-c2ccc(Cl)cc2)no1)NC1CCCC1 | active |
| O=C(O)c1c(NC(=O)c2cccc3ccccc23)sc2c1CCC2 | active |
| CCOC(=O)c1c(NC(=S)NCCc2ccccc2)sc2c1CC(C(C)C)OC2 (stereo not drawn) | active |
| COc1ccc(CCNC(=S)N2CCC(Cc3ccccc3)CC2)cc1OC | active |
| Cc1ccc(-c2csc3ncnc(Sc4nnc(CN5CCCCCC5=O)o4)c23)cc1 | active |
| COCCOC(=O)c1[nH]c2c(c1C)C(=O)CC(c1cc(OC)c(OC)c(OC)c1)C2 (stereo not drawn) | active |
| Cc1ccc(S(=O)(=O)Nc2cccc3ncccc23)s1 | active |
| Br.CCCCCCCCCn1c2c(c(=N)c3c1CCC3)CCC2 | active |
| O=C(CSc1cccc2cccnc12)Nc1ccc(S(=O)(=O)N2CCOCC2)cc1 | active |
| O=C(Nc1ccccn1)C1CCN(c2ncnc3c2nc2n3CCCCC2)CC1 | active |
| Cc1cc(C(=O)NC2CCCc3c2cnn3-c2ccc(C)c(C)c2)n(C)n1 (stereo not drawn) | active |
| Fc1ccccc1/C=N/Nc1nc(-c2ccccn2)nc2ccccc12 | active |
| COc1cccc(CN(C)C(=O)c2cc(COc3ccc4ncccc4c3)on2)c1 | active |
| Cc1[nH]n(-c2ccccc2)c(=O)c1/C=N/NC(=O)c1cccc([N+](=O)[O-])c1 | active |
| COc1ccccc1/C=C/C(=O)c1c2c(c(C)[nH]c1=O)CCCC2 | active |
| CCS(=O)(=O)c1ncc(Cl)c(C(=O)Nc2ccc(C)cc2)n1 | active |
